# ALDH1A1 inh = ALDH1A1 (human) enzyme inhibition; Purified ALDH1A1, NADH fluorescence, propionaldehyde substrate; P00352; Potency, µM (doses to about 75.3 µM), for the others: at the highest dose activity, negative = inhibition, most hits filed as inhibitors; 220,000 tested, 7.3% active; active = well fitted inhibition curve with a large enough effect, not every such curve was filed as active; inconclusive = small, poorly fitted or top-dose-only effect, or another doubt; inactive = no such curve, though single readings can be large or run the other way;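 also: plate controls were no enzyme wells and a reference inhibitor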
# Target sequence (P00352 whole entry, looked up): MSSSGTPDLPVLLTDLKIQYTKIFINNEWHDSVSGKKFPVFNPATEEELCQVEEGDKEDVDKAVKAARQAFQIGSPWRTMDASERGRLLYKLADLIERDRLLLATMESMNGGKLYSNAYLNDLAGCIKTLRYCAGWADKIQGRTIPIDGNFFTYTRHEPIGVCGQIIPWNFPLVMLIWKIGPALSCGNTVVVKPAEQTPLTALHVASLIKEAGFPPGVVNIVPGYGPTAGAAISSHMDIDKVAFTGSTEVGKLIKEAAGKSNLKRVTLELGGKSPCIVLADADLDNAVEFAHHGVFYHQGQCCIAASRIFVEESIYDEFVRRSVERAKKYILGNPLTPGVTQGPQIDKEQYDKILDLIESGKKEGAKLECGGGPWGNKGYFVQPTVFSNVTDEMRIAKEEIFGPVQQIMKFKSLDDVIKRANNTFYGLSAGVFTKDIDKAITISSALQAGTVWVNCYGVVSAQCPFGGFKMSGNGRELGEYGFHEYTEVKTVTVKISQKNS
# Luc counter = blocks Kinase-Glo luciferase, a counter-screen artifact. AID 1379. 200,000 tested, 0.28% active. Kinase-Glo luciferase, ATP luminescence, 8 min. Potency, µM (highest dose often 38.3 µM), for inactives: at the top dose activity change, negative = inhibition, usual class: inhibitors; also: % is scaled to controls: 0 for no effect and ±100 for the full control effect; nearly all actives have a fitted effect of over 60% in size
#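 Inhibition of Kinase-Glo luciferase light generation was assessed at 10 uM ATP in pH 7.2 imidazole buffer, with luminescence measured after eight minutes at ambient temperature.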
# Lamin A splicing = LMNA splicing modulation | 200,000 tested, 0.01% active | HeLa LMNA splicing GFP/RFP minigene ratio, 48 h | Potency, µM (series often up to 46.1 µM), inactives show at the highest dose ratio change, negative = inhibition, most hits filed as inhibitors; active = well fitted inhibition curve with a large enough effect in the signal ratio, with a control signal flat, not every such curve was filed as active; inconclusive = small, poorly fitted or top-dose-only effect, or effect the other way, or a change in a side signal; the % refers to the signal ratio; also: % is scaled to controls: 0 for no effect and ±100 for the full control effect
#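 S3 HeLa stable clones carrying a lamin A-EGFP splicing minigene plus DsRed2 were seeded at 600 cells/well in Opti-MEM with 2% FBS, pin-dosed and incubated 48 h at 37°C. Acumen cytometry (488 nm) gave the GFP/RFP total-intensity ratio.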
# HTT ATP protect = cytoprotection in Huntington HTT-Q103 PC12 cell model. PC12 HTT-Q103 induced, cytoprotection, ATP luminescence, 40 h. 230,000 tested, 0.14% active. Potency, µM (series often up to 56.4 µM), for inactives: cytoprotection (ATP increase), usual class: activators; also: % of control where 0% means no effect; nearly all actives have a fitted effect of over 45% in size
#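 PC12 cells with ecdysone-inducible HTT exon 1 Q103-GFP, induced with 100 nM tebufenozide and co-treated with library compounds in a dose series (1536-well, 1500 cells/well). Cytoprotection read as ATP content by ATPlite luminescence.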
# HPGD inh = blocks human HPGD enzyme activity | AID 894 | P15428 | Potency, µM, for inactives: top-dose activity change, negative = inhibition, most hits filed as inhibitors | 150,000 tested, 4.3% active | purified HPGD, NADH fluorescence kinetic, PGE2 substrate; active = well fitted inhibition curve with a large enough effect, not every such curve was filed as active; inconclusive = small, poorly fitted or top-dose-only effect, or another doubt; inactive = no such curve, though single readings can be large or run the other way; also: % is scaled to controls: 0 for no effect and ±100 for the full control effect
# Target sequence (P15428 whole entry, looked up): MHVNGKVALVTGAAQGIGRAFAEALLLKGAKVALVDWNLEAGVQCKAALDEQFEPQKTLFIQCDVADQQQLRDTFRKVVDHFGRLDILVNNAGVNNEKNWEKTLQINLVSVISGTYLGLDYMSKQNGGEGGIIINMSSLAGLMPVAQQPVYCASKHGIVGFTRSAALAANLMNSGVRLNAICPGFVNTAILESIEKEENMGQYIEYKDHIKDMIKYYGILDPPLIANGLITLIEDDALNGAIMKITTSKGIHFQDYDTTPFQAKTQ
#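 20 nM HPGD preincubated 15 min at room temperature with compound in 50 mM Tris-HCl pH 8, 0.01% Tween 20. Started with 1 mM NAD+ and 30 uM prostaglandin E2; NADH fluorescence (360/450 nm) read 5 times over 30-s intervals, last minus first.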
# HTT aggregate = mutant huntingtin aggregation inhibition. PC12 HttQ103-GFP aggregates, Acumen cytometry, 40 h. Potency, µM (titrated, usually from 46.1 µM), for inactives: at the highest dose activity change, negative = inhibition, most hits filed as inhibitors. 220,000 tested, 1.1% active; also: % is scaled to controls: 0 for no effect and ±100 for the full control effect; nearly all actives have a fitted effect of over 60% in size
#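 Huntingtin Q103 exon 1–GFP aggregates in induced PC12 cells (100 nM tebufenozide) were quantified by cytometry from lysates, with compounds dosed in titration.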
# * marks the source's active call; other numbers are inactive results; ? = inconclusive; nt = no result given; [ ] = remark or other dose. Hits are enriched below; roughly 9% of the tested compounds scored in any of these assays. Unless noted, calls follow the shape of the dose curve; as a rule, active = well fitted curve in the direction sought with a large enough effect; inconclusive = small, poorly fitted or top-dose-only effect, or another doubt; inactive = no such curve, though single readings can be large; an effect the other way counts as inactive or inconclusive. Potency is read from the fitted curve at half-maximal effect.
SMILES,ALDH1A1 inh,Luc counter,Lamin A splicing,HTT ATP protect,HPGD inh,HTT aggregate
NC(=S)n1[nH]c(-c2ccc([N+](=O)[O-])cc2)c(N=Nc2cccc([N+](=O)[O-])c2)c1=O,25.1µM*,2.8%,?,-120.6%,nt,12.6µM*
Cn1c(NC(=O)CC(C)(C)C)cc(=O)n(C)c1=O,3.6%,-0.3%,-9.9%,-4.0%,-11.8%,-26.8%
O=C(O)CN1C(=O)/C(=C/c2ccc(SCc3ccccc3)o2)SC1=S,3.55µM*,-2.8%,?,-73.1%,nt,15.6%
Cc1ccc(NC(=O)Cn2c(=O)nc(-c3ccccc3)c3ccccc32)cc1F,nt,nt,13.7%[46 µM],nt,nt,nt
CN(C(=O)c1cccnc1)c1nc(-c2ccccc2)cs1,7.1%,-5.3%,13.0%,-13.1%,-6.3%,-3.6%
C[N+]1(C)CC2=Cc3ccccc3CC2C1 (centres undefined),0.2%,1.1%,-5.2%[46 µM],-13.1%[10 µM],nt,-8.3%[9.22 µM]
COc1ccc([C@@H]2[C@H]3C(=O)N(c4cccc(C(F)(F)F)c4)C(=O)[C@H]3ON2C)cc1,14.1µM*,-0.4%,-12.8%,5.1%[10 µM],-18.3%,-13.2%
CCOc1ccc(C(c2nnnn2Cc2ccccc2)N2CCN(C(=O)c3ccco3)CC2)cc1 (centres undefined),nt,nt,nt,-0.8%[10 µM],nt,nt
CC1(C)CC(=O)C(C(C#Cc2ccccc2)C2=C(O)CC(C)(C)CC2=O)=C(O)C1,6.31µM*,-1.7%,2.5%,-18.8%,7.94µM*,15.2%
NC(=O)C1=C[C@H](c2coc3ccccc3c2=O)C[C@H](OCc2ccc(CO)cc2)O1,2.2%,nt,nt,-8.6%[10 µM],nt,-10.7%[9.22 µM]
O=C(Nc1nc(-c2ccccn2)cs1)c1ccc(Br)s1,6.5%,20.8%,?,-51.0%,-21.1%,1.26µM*
C=CC(C1=CC(=O)C=CC1=O)c1ccccc1 (centres undefined),-13.0%,-0.5%,nt,-58.6%,-9.2%,nt
CC(=O)N(Cc1cc(=O)[nH]c2ccccc12)c1cccc(C)c1,20µM*,7.8%,4.3%,4.3%,?,18.4%
CCCN(C(=O)CSc1nnc(-c2ccoc2C)n1N)C1CCS(=O)(=O)C1 (centres undefined),20µM*,10.9%,0.1%,11.8%[10 µM],-20.0%,27.7%
O=C(COc1ccccc1)N1CCN(c2ncccn2)CC1,-4.0%,3.3%,nt,-22.3%,nt,18.5%
O=C1NC(=S)S/C1=C\c1coc2ccccc2c1=O,8.91µM*,-1.7%,nt,nt,nt,21.6%
CCOC(=O)c1ccccc1NS(=O)(=O)c1ccc(OCC)cc1,-1.1%,-3.7%,?,-44.2%[10 µM],-25.4%,11.2µM*
Cc1[nH]n(-c2ccc(Cl)cc2)c(=O)c1N=Nc1cccnc1,nt,nt,nt,-14.7%[10 µM],nt,9.3%[9.22 µM]
COc1ccccc1CNC(=O)C1CC(=O)N(c2ccc(C)c(C)c2)C1 (centres undefined),6.31µM*,-1.6%,-6.2%,-10.6%[0.074 µM],-1.3%,17.1%
Cc1c(C(=O)OCC(=O)NCc2ccc3c(c2)OCO3)cccc1[N+](=O)[O-],7.94µM*,0.5%,7.1%,50.6%[0.074 µM],-15.3%,10.9%
CC(Nc1nc(-c2ccc3c(c2)NC(=O)CO3)cs1)c1ccccc1 (centres undefined),6.31µM*,1.1%,?,5.3%,nt,?
COCCNC(C(=O)Nc1ccc([N+](=O)[O-])cc1Br)c1ccccc1 (centres undefined),12.6µM*,-1.2%,?,-13.6%[10 µM],-16.3%,2.1%
COCCNc1nc2c(c(=O)n(C)c(=O)n2C)n1Cc1cccc(C)c1,1.9%,-1.4%,?,-12.1%[10 µM],0.9%,15.8µM*
OC[C@@H]1CCCN1Cc1nc(-c2cccs2)no1,?,4.7%,?,2.1%[10 µM],nt,4.4%[9.22 µM]
CCOC(=O)c1ccc(NS(=O)(=O)CC)cc1,5.0%,2.7%,-12.0%,-16.5%,14.1µM*,-6.2%
SMILES,ALDH1A1 inh,Luc counter,Lamin A splicing,HTT ATP protect,HPGD inh,HTT aggregate
S=c1[nH]cc(-c2ccccc2)n1-c1ccccc1,3.16µM*,1.0%,-4.1%,-4.8%,25.1µM*,10.3%
Cc1cc(C)c2cc3c(N)c(C(=O)Nc4c(C)[nH]c(=O)[nH]c4=O)sc3nc2c1,-6.8%,1.4%,-12.2%,-12.1%[10 µM],?,-4.5%
CC(C)(C)C(=O)N1CCN(c2ccc([N+](=O)[O-])c(NCc3cccnc3)c2)CC1,?,-0.1%,12.4%[46 µM],-12.7%[10 µM],nt,6.6%
COc1ccnc(N=CNOCc2ccc(F)cc2Cl)c1C#N,5.3%,18.9%,-5.3%,-8.6%,-14.6%,?
COc1ccc(Nc2nnc(SCC(=O)NC(=O)Nc3ccc4c(c3)OCCO4)s2)cc1,-10.4%,-2.3%,?,3.5%[10 µM],nt,?
O=C(NC(=S)Nc1ccccc1)c1ccc(-c2ccccc2)cc1,?,1.1%,-3.4%,-3.3%[10 µM],-14.7%,-16.7%
Cc1csc2c(SCC(=O)NNC(=O)C(Cl)Cl)ncnc12,28.2µM*,nt,6.1%[46 µM],2.9%[10 µM],nt,8.7%[9.22 µM]
O=C(CSc1cccs1)NCCc1ccccc1,-6.5%,-0.3%,3.7%,12.3%[0.074 µM],14.1µM*,-0.3%
Cc1cc(N2CCCC2)c(C)cc1C=O,14.1µM*,-4.0%,-0.6%,6.5%,-6.9%,9.6%
CCc1nnc(NC(=O)CSc2nnc(-c3ccco3)n2C)s1,2.9%,-1.5%,1.9%,-6.1%,-3.1%,14.5%
Cc1c(/C=N/NC(=O)c2sc3ccccc3c2Cl)cnn1C,20µM*,-4.2%,4.4%,-23.4%,-20.4%,-26.5%
COc1cc(/C=C/C(=O)O)ccc1OCc1ccccc1C#N,?,1.7%,0.5%,nt,-29.3%,7.3%
CCCCCn1c(CN2CCN(c3cc(Cl)ccc3C)CC2)nc2c1c(=O)[nH]c(=O)n2C,14.1µM*,-4.7%,?,-3.0%,-12.2%,11.4%
CC(C)c1ccc(NC(=S)NN(c2ccccc2)c2ccccc2)cc1,14.1µM*,-1.1%,13.8%,30.8%[10 µM],22.4µM*,-16.2%
COc1cccc(OCC(=O)Nc2ccccc2-c2ccccc2)c1,20µM*,-0.6%,nt,-5.8%[10 µM],nt,-3.6%[9.22 µM]
COc1ccc(-c2c(C#N)c(N)nc3sc(C(=O)c4ccccc4)c(N)c23)cc1,3.98µM*,3.5%,-17.4%,-11.4%[10 µM],?,-3.7%
CCn1c2ccccc2c2cc(NC(=O)c3ccc(Br)o3)ccc21,2.24µM*,-2.2%,-3.4%,-4.1%,4.47µM*,14.8%
CCOC(=O)N1CCC(Nc2nc3ccccc3nc2NS(=O)(=O)c2ccc(Cl)cc2)CC1,-13.4%,4.9%,4.2%,-7.9%[0.074 µM],-4.3%,11.2µM*
CN(CCCNC(=O)C1CCCN(S(=O)(=O)c2cnc[nH]2)C1)c1ccccc1 (centres undefined),?,5.9%,3.0%,8.1%,-9.6%,25.1%
COc1ccc(C(=O)NNC(=O)c2ccc(S(=O)(=O)N3CCOCC3)cc2)cc1,?,-0.8%,4.1%[46 µM],3.6%,nt,6.1%
